# Shown is part of a subset that was picked to be rich in hits.
# AmpC detergent = inhibitors of E. coli AmpC beta-lactamase with detergent; P00811; AmpC hydrolysis of nitrocefin, absorbance 480 nm, 0.01% Triton; Potency, µM (series often up to 114 µM), for the others: top-dose activity change, negative = inhibition, hits mostly inhibitors; 370,000 compounds, 0.041% hits;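 further: potency means the concentration at half of the fitted maximal effect; 0% = no-compound wells and -100% = no-enzyme wells; nearly all actives have a fitted effect of over 25% in size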
# Target sequence (P00811 whole entry, looked up): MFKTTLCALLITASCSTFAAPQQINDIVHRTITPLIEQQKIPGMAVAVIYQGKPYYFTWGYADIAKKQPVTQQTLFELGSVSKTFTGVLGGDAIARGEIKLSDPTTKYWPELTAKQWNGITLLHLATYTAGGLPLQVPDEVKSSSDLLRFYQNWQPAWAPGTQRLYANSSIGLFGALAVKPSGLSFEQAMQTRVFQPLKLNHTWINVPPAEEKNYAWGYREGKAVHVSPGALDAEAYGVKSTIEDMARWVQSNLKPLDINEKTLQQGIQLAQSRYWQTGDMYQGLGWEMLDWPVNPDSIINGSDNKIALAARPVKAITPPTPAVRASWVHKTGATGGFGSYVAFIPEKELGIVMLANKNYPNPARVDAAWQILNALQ
#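 AmpC (5.3 nM in the dispensed reagent) in 20 mM phosphate pH 7.0 with 0.01% (detergent screen) or 0.0001% Triton X-100 was preincubated with compounds for 15 min at room temperature. Nitrocefin was then added from an 800 uM solution, and hydrolysis was followed at 480 nm.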
# AmpC inh no detg = AmpC beta-lactamase inhibition without detergent. P00811. AmpC nitrocefin hydrolysis, absorbance 480 nm, 0.0001% Triton. Potency, µM (series often up to 57.1 µM), for the others: top-dose activity change, negative = inhibition, usual class: inhibitors. 330,000 compounds, 0.52% hits;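 further: potency means the concentration at half of the fitted maximal effect; plate controls were no compound for no effect and no enzyme for full effect; nearly all actives have a fitted effect of over 20% in size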
#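 20 mM phosphate pH 7.0 + 0.01% (detergent screen) or 0.0001% Triton X-100; 5.3 nM AmpC reagent; cpd preinc 15 min RT; nitrocefin (800 uM stock) to start; A480 q20 s × 4 min; Activity was normalised to no-enzyme and no-compound control wells.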
# SARS PLP yeast = blocks SARS-CoV papain-like protease in a yeast assay. S. cerevisiae expressing SARS-CoV PLpro, growth rescue. Potency, µM (titrated, usually from 32.9 µM), inactives show at the highest dose activity, positive = growth rescue, hits mostly activators. 330,000 compounds, 0.19% hits; calls by dose curve; further: potency means the concentration at half of the fitted maximal effect; 0% is about no effect; nearly all actives have a fitted effect of over 55% in size
# Cycloheximide cs = counter-screen for Shiga toxin inhibitors: cycloheximide protein synthesis inhibition; cell reporter, cycloheximide protein synthesis inhibition counterscreen; max response, %; 300,000 compounds, 12% hits; in the data active means max response mostly above about 13%, no sharp cut-off; inactive means mostly below about 14%; further: read at 38.3 µM for the half of the compounds with a filed dose; 0% is about no effect
# AMA1-RON2 inh = inhibitors of Plasmodium falciparum AMA1-RON2 interaction; AlphaScreen AMA1-biotinylated RON2 peptide binding; Potency, µM (doses to about 58.2 µM), for the others: at the top dose activity change, negative = inhibition, hits mostly inhibitors; 360,000 compounds, 0.2% hits;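 further: potency means the concentration at half of the fitted maximal effect; 0% = vehicle wells and -100% = peptide control; nearly all actives have a fitted effect of over 45% in size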
#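 AMA1 (3D7) with his tag at 25 nM final met compounds first, then biotinylated RON2 peptide at 25 nM; detection used donor plus acceptor beads, 10 µg/mL apiece, read by AlphaScreen after 30 min at room temperature.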
# Shiga inhibitor = inhibitors of Shiga toxin in Vero cells; Vero cells, Shiga toxin protein synthesis inhibition reporter; inhibition, % at 38.7 µM; 290,000 compounds, 9.2% hits; in the data active means inhibition mostly above about 28%, no sharp cut-off; inactive means mostly below about 43%; further: 0% is about no effect
# An asterisk follows results filed as active; ? = inconclusive; . = no result given; [ ] = remark or other dose. Unless noted, the call rests on the fitted dose curve; in most records, active means well fitted curve in the direction sought with a large enough effect; inconclusive means small, poorly fitted or top-dose-only effect, or another doubt; inactive means no such curve, though single readings can be large; an effect the other way counts as inactive or inconclusive.
SMILES,AmpC detergent,AmpC inh no detg,SARS PLP yeast,Cycloheximide cs,AMA1-RON2 inh,Shiga inhibitor
Cc1ccc(C(=O)Nc2ccc3c(c2)OCO3)cc1NC(=O)c1ccco1,-14%,-11%[11.4 µM],0%,27*,-9%,74*
NC(=O)C1CC(=O)N(c2ccc(OCc3ccc([N+](=O)[O-])cc3)cc2)C1 (stereo not given),-11%,2%,6%,26*,-2%,.
Cc1cccc2nc(CSc3nnc4ccccn34)cn12,-11%,.,.,36*,6%,59*
COc1ccc(-n2nc(C(=O)NCC(=O)N3CCC(C)CC3)c3ccccc3c2=O)cc1Cl,?,109%,-2%,38,0%,49*
CC(=O)NCCC1CCCCN1C(=O)c1cc(COc2cc(C)ccc2C)on1 (stereo not given),-2%,76%,10%,45*,6%,101*
COc1ccc(N(CC(=O)Nc2ccc(C)cc2C)S(=O)(=O)c2c(C)n[nH]c2C)cc1,1%,84%,1%,-2,8%,-14
COc1cc(CCC(=O)N2CCN(c3cccc(C)c3C)CC2)cc(OC)c1OC,-4%,98%,-1%,3,14%,-5
Cc1ccc2[nH]c(SCC(=O)N3CCOCC3)nc2c1C,-4%,-3%,2%,52*,-2%,98*
Cc1ccc(C(C(=O)NCc2ccco2)N(C(=O)CNC(=O)c2cccs2)c2c(C)cccc2C)cc1 (stereo not given),-7%,-13%,6%,6,3%,-6
O=C1Nc2ccccc2-n2nnnc2C1N1CCCN(Cc2ccc(F)cc2)CC1 (stereo not given),.,.,.,.,17%,.
Cc1ccc(CNC(=O)c2ccc(-c3nc(CS(=O)(=O)c4ccc(C)cc4)c(C)o3)cc2)cc1,0%,.,.,.,.,.
Cc1cccc(C)c1NC(=O)/C(C#N)=C/c1ccc(-c2ccc(C(=O)O)cc2)o1,-14%,-7%,-2%,21*,17%,70*
O=C(CSc1nnc(SCc2cccc3ccccc23)s1)N/N=C/C=C/c1ccccc1[N+](=O)[O-],-2%,14µM*,-5%,9,14%[2.32 µM],1
CC(=O)c1ccc(N2CCN(C(=O)c3ccc(Cn4c(=S)[nH]c5ccc(N6CCOCC6)cc5c4=O)cc3)CC2)cc1,0%,66%,0%,15,65%,59*
COc1cccc(NC(=O)CCC(=O)Nc2ccc3nc(N4CCOCC4)cc(C)c3c2)c1,-8%,86%,3%,37*,-3%,81*
c1ccc2nc(-c3ccc4c(c3)OCO4)ccc2c1,-2%,-31%,-11%,55*,17%,71*
COC(=O)c1c(C)oc2ccc(NS(=O)(=O)c3cc(OC)ccc3OC)cc12,-10%,-4%,5%,-1,9%,2
O=C(CS(=O)(=O)c1ccccc1)NCc1ccccc1,-2%,-8%,?,-2,6%,-5
O=C(Nc1ccc(C(=O)N2CCCC2)cc1)C1CCCCC1,.,.,.,.,17%,.
Cc1cc(C)nc(NC(=O)CSc2nc3ccccc3o2)n1,4%,-7%,-11%,51*,12%,58*
CCOC(=O)C1(CC2CC2)CCN(C(=O)c2cc(OC)nc3ccccc23)CC1,2%,94%,1%,31*,19%,88*
O=C(CCc1ccccc1)Nc1ccc2c(c1)OCO2,4%,-21%,-2%,53*,1%,89*
COC(=O)CS(=O)(=O)c1ccc2c(c1)CC(=O)N2,2%,0.14µM*,0%,-1,8%,7
O=C(NN=C1CCCC1)c1ccc(Cl)cc1,-6%,-39%,-1%,41*,39%,72*
N=c1n(CCN2CCOCC2)c2ccccc2n1CC(=O)c1cccc([N+](=O)[O-])c1,-8%,129%,-2%,-3,24%,-22
C/C=C(\C)CN1CCC(n2nccc2NC(=O)c2ccc(OC)cc2)CC1,-1%,18%,0%,4,5%,-18
COc1ccc(NC(=O)CCCc2ccccc2)c(OC)c1,-19%,-12%,-1%,19*,14%,.
O=C(CCc1ccccc1)Nc1ccccc1F,-7%,-12%,1%,30*,-6%,74*
CNc1c([N+](=O)[O-])cnn1-c1ccccc1F,2%,-18%,1%,41*,9%,43
CC(C)c1ccc(/C=N/NC(=O)c2ccccn2)cc1,2%,-7%,-1%,32*,106%,13
